The values below come from PubChem BioAssay (NCATS).

Records with an inconclusive call do not appear. The source made the active and inactive calls. Calls follow the shape of the dose curve; as a rule, active = well fitted curve in the direction sought with a large enough effect; inconclusive = small, poorly fitted or top-dose-only effect, or another doubt; inactive = no such curve, though single readings can be large; an effect the other way counts as inactive or inconclusive.

The nature of test [1]: qHTS of pediatric cancer cell lines to identify multiple opportunities for drug repurposing: Primary screen for A673 cells (AID 1347092). Also: nearly all actives have a fitted effect of over 45% in size. Also: potency is read from the fitted curve at half-maximal effect. In short, it runs like this: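 A673 cells (500-1,000 cells/well) were treated 48 hours at 37 degrees C with compounds at 11-point (0.78 nM to 46 µM) or 8-point (0.59 nM to 46 µM) dilutions. Viability read by CellTiter-Glo luminescence; concentration-response curves fitted.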
On the technique in general: Quantitative high-throughput screening tests each substance at several concentrations.

Test [2] in a line: qHTS of pediatric cancer cell lines to identify multiple opportunities for drug repurposing: Primary screen for SK-N-MC cells (AID 1347093). Also: potency is read from the fitted curve at half-maximal effect. Put shortly: (§1)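 Metabolically active cells were quantified by ATP-dependent luminescence (CellTiter-Glo, 15 min at room temperature) following 48 h treatment. Cells had been plated at 500-1,000 per well and settled for 5 h beforehand.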
Test [3] is described as follows: qHTS of pediatric cancer cell lines to identify multiple opportunities for drug repurposing: Primary screen for U-2 OS cells (AID 1347096). Also: nearly all actives have a fitted effect of over 50% in size. Put shortly: (§2)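 Cells (500-1,000/well) in growth media were settled 5 h at 37 degrees C, then given compounds for 48 h. Viability was read as CellTiter-Glo luminescence. Primary runs used MIPE at 11 points (0.78 nM-46 µM) and NPC at 8 points (0.59 nM-46 µM); follow-ups used 11 points.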

Test [4] is described as follows: qHTS of pediatric cancer cell lines to identify multiple opportunities for drug repurposing: Primary screen for Saos-2 cells (AID 1347097). Also: nearly all actives have a fitted effect of over 40% in size. Also: potency is read from the fitted curve at half-maximal effect. In short, it runs like this: (§3)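 Phenotypic viability qHTS, 48 h compound exposure, CellTiter-Glo luminescence read-out; multi-concentration dosing so that potency and efficacy derive directly from the primary screen's curves.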

Test [5] can be described thus: qHTS of pediatric cancer cell lines to identify multiple opportunities for drug repurposing: Primary screen for LAN-5 cells (AID 1347100). Also: potency is read from the fitted curve at half-maximal effect. In short, it runs like this:
as §2

The nature of test [6]: qHTS of pediatric cancer cell lines to identify multiple opportunities for drug repurposing: Primary screen for OHS-50 cells (AID 1347103). Also: nearly all actives have a fitted effect of over 40% in size. Also: potency is read from the fitted curve at half-maximal effect. In short, it runs like this:
(§4)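 Cells (500-1,000/well) rested 5 h, then received compounds for 48 h; metabolically active cells were measured by CellTiter-Glo luminescence. Final concentrations spanned up to 46 µM (MIPE, 11-point) or 0.59 nM-46 µM (NPC, 8-point) in primary screens, 11-point in follow-ups.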

The nature of test [7]: qHTS of pediatric cancer cell lines to identify multiple opportunities for drug repurposing: Primary screen for RD cells (AID 1347104). Also: nearly all actives have a fitted effect of over 55% in size. Also: potency is read from the fitted curve at half-maximal effect. Put shortly: as §3
A short description of test [8]: qHTS of pediatric cancer cell lines to identify multiple opportunities for drug repurposing: Primary screen for Rh30 cells (AID 1347107). Also: series mostly up to about 46 µM; nearly all actives have a fitted effect of over 75% in size. In short, it runs like this: as §2
Test [9] in a line: qHTS of pediatric cancer cell lines to identify multiple opportunities for drug repurposing: Confirmatory screen for SK-N-MC cells (AID 1347111).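 Also: potency is read from the fitted curve at half-maximal effect; cells exposed to compound for 48 h before the readout; nearly all actives have a fitted effect of over 70% in size.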 Put shortly: as §1
The nature of test [10]: qHTS of pediatric cancer cell lines to identify multiple opportunities for drug repurposing: Confirmatory screen for BT-12 cells (AID 1347112). Also: nearly all actives have a fitted effect of over 55% in size. Put shortly:
as §2

Test [11] in a line: qHTS of pediatric cancer cell lines to identify multiple opportunities for drug repurposing: Primary screen for BT-37 cells (AID 1347094). Also: potency is read from the fitted curve at half-maximal effect. In short, it runs like this: as §3
The nature of test [12]: qHTS of pediatric cancer cell lines to identify multiple opportunities for drug repurposing: Primary screen for NB1643 cells (AID 1347099). Also: nearly all actives have a fitted effect of over 50% in size. Also: potency is read from the fitted curve at half-maximal effect. In short, it runs like this: as §3
Test [13] in a line: qHTS of pediatric cancer cell lines to identify multiple opportunities for drug repurposing: Primary screen for BT-12 cells (AID 1347101). Also: nearly all actives have a fitted effect of over 25% in size. Also: potency is read from the fitted curve at half-maximal effect. In short, it runs like this: as §4
Test [14] is described as follows: qHTS of pediatric cancer cell lines to identify multiple opportunities for drug repurposing: Primary screen for MG 63 (6-TG R) cells (AID 1347105). Also: nearly all actives have a fitted effect of over 50% in size. Also: potency is read from the fitted curve at half-maximal effect. Put shortly: as §3
Test [15] can be described thus: qHTS of pediatric cancer cell lines to identify multiple opportunities for drug repurposing: Primary screen for control Hh wild type fibroblast cells (AID 1347106).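 Also: series mostly up to about 46 µM; a drop in luminescence marks cytotoxicity and a rise apparent proliferation; nearly all actives have a fitted effect of over 55% in size.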 In short, it runs like this: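 Viability after 48 h compound treatment at 37C, 500-1,000 cells/well, read as ATP luminescence with CellTiter-Glo. Primary screens used 11-point (MIPE, 0.78 nM-46 µM) or 8-point (NPC, 0.59 nM-46 µM) final concentrations; follow-up screens used 11-point dilutions.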

The nature of test [16]: qHTS of pediatric cancer cell lines to identify multiple opportunities for drug repurposing: Primary screen for Rh41 cells (AID 1347108). Also: nearly all actives have a fitted effect of over 70% in size. Also: potency is read from the fitted curve at half-maximal effect. In short, it runs like this: as §3
Test [17] is described as follows: qHTS of pediatric cancer cell lines to identify multiple opportunities for drug repurposing: Primary screen for NB-EBc1 cells (AID 1347095). Also: potency is read from the fitted curve at half-maximal effect. In short, it runs like this: as §3
A short description of test [18]: qHTS of pediatric cancer cell lines to identify multiple opportunities for drug repurposing: Primary screen for SK-N-SH cells (AID 1347098). Also: nearly all actives have a fitted effect of over 65% in size. Also: potency is read from the fitted curve at half-maximal effect. In short, it runs like this:
as §4

Test [19] is described as follows: qHTS of pediatric cancer cell lines to identify multiple opportunities for drug repurposing: Primary screen for Rh18 cells (AID 1347102). Also: nearly all actives have a fitted effect of over 65% in size. Put shortly: as §2
Test [20] is described as follows: qHTS of pediatric cancer cell lines to identify multiple opportunities for drug repurposing: Confirmatory screen for NB1643 cells (AID 1347109). Also: potency is read from the fitted curve at half-maximal effect; nearly all actives have a fitted effect of over 45% in size. In short, it runs like this:
as §2

Take `CCOc1ccn(-c2ccc(F)cc2)c(=O)c1C(=O)Nc1ccc(Oc2ccnc(N)c2Cl)c(F)c1`: the Potency in test [1] is 18.7 µM (active); in test [2] it was 13.2 µM (active); in [4] it was 16.6 µM (active); in test [5], 7.43 µM (active); in test [6], 19.3 µM (active); in test [9] it was 9.27 µM (active). Further, the Potency entry in [3], in test [7], in [8] and in [10] was “inactive” throughout.

Turning to `Cc1cccc(-c2[nH]c(C(C)(C)C)nc2-c2ccc3nccnc3c2)n1`, the Potency in [1] was 14.8 µM (active); in test [2], 10.5 µM (active); in test [11] it was 19.3 µM (active); in test [4], 1.66 µM (active); in [12] it was 16.6 µM (active); in [13], 24.3 µM (active). For the same molecule, the Potency in test [6] is 6.11 µM (active); in test [16], 2.96 µM (active). Further, the Potency entry in test [14], in test [15] and in test [8] was “inactive” throughout.

With `O=C(C1CC1)N1CC[C@@H](Cn2c(-c3ccc(-c4ccc5occc5c4)cc3)nc3cnccc32)C1`, the Potency entry in test [1], in test [3], in test [4], in test [18], in test [12] and in test [19] was “inactive” each time. The Potency entry in test [6], in test [7], in test [14], in test [15], in [8] and in test [16] was “inactive” each time. For the same molecule, the Potency was 18.7 µM (active) in test [2] and 13.2 µM (active) in test [17].

For the molecule `N#CC[C@H](C1CCCC1)n1cc(-c2ncnc3[nH]ccc23)cn1`, the Potency in [1] is 23.5 µM (active); in test [2], 23.5 µM (active); in test [12], 14.8 µM (active); in [5], 18.7 µM (active). For the same molecule, the Potency result in test [17], in test [3], in test [4], in [18], in test [13] and in [15] was “inactive” each time.

`Cc1cc(C=c2sc3nc4ccccc4n3c2=O)c(C)n1-c1ccccc1`: the Potency result in [1], in test [2], in test [17], in [3], in test [18] and in test [5] was “inactive” each time. Also, the Potency entry in test [13], in test [7], in [14] and in test [15] was “inactive” throughout.

For the molecule `CCn1c(-c2nonc2N)nc2c(C#CC(C)(C)O)ncc(OC[C@H]3CCCNC3)c21`, the Potency in test [1] is 11.8 µM (active); in test [2], 0.469 µM (active); in [17] it was 18.7 µM (active); in test [12], 18.7 µM (active); in test [5], 5.26 µM (active); in test [7], 23.5 µM (active). The Potency result in [3], in test [13], in [19], in test [15] and in [8] was “inactive” throughout.

For `CCOc1cc(N2CCC(O)CC2)ccc1Nc1ncc2c(n1)N(C)c1ccccc1C(=O)N2C`, the Potency in test [1] was 0.0047 µM (active); in [2], 0.332 µM (active); in test [11], 0.0544 µM (active); in [17], 0.833 µM (active); in [4] it was 0.118 µM (active); in test [18], 4.29 µM (active). Also, the Potency in test [5] is 0.0935 µM (active); in test [13] it was 0.0863 µM (active); in test [6], 0.0432 µM (active); in test [7], 0.148 µM (active); in [14], 3.72 µM (active); in [16] it was 2.96 µM (active). Also, the Potency in [20] was 16.5 µM (active); in test [9], 1.17 µM (active). Also, the Potency entry in [15] was “inactive”.

For `C[C@H](NC(=O)Cc1cc(F)cc(F)c1)C(=O)N[C@@H]1C(=O)N(C)c2ccccc2-c2ccccc21`, the Potency is 7.43 µM (active) in test [1]; 5.26 µM (active) in test [2]; 12.1 µM (active) in [18]; 6.62 µM (active) in test [12]; 16.6 µM (active) in test [7]; 11.8 µM (active) in test [14]. Further, the Potency in [16] is 14.8 µM (active). The Potency entry in [17], in test [3], in test [5], in [13], in [19] and in [15] was “inactive” in each case. For the same molecule, in [8], the Potency result is “inactive”.
